Reference: PubChem BioAssay
The source made the active and inactive calls.

The molecules below were run on wheat germ agglutinin (Triticum aestivum), Alexa647-labelled (assay: wheat germ agglutinin binders on compound microarrays, profiling panel, artefact control for SMM control-protein annotation, biochemical, small-molecule microarray, 635/667 nm fluorescence (AID 1140;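 note: score merges 667 nm feature emission with signal to noise over triplicate slides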)). Settings: WGA-A647 binding, 635 nm fluorescence, higher = more signal.

Q: Which composite z-score does the source give for `COc1ccc([Si](C)(C)[C@@H]2[C@@H](CC(=O)N(CCO)Cc3ccccc3)O[C@]3(C(=O)N(Cc4ccc(N5CCOC5=O)cc4)c4ccccc43)[C@H]2C)cc1` here?
A: 0.415

Q: `[N-]=[N+]=NCc1ccccc1C[C@]1(C(=O)NCCN2CCOCC2)N=C(c2ccc(OCCCO)cc2)O[C@H]1c1ccccc1` was tested. Which composite z-score did it give?
A: 0.556

Q: How did the composite z-score turn out when `COC(=O)[C@H]1N=C(c2ccc(OCCCO)cc2)O[C@H]1c1ccccc1CN=[N+]=[N-]` was run?
A: 0.434

Each molecule was assayed against Luciferin 4-monooxygenase (Photinus pyralis) (UniProt P08659) (assay: firefly luciferase enzyme inhibitors, primary screen, biochemical, luminescence, purified enzyme, 2006 set (AID 1141;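 note: cell-free assay with purified firefly luciferase at 100 ng per well in PBS; test concentration not given here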)). Settings: SteadyGlo luminescence, 30 min, higher = more signal, called active from +8 up or from −8 down.
Luciferin 4-monooxygenase (Photinus pyralis), sequence (P08659 whole entry, looked up): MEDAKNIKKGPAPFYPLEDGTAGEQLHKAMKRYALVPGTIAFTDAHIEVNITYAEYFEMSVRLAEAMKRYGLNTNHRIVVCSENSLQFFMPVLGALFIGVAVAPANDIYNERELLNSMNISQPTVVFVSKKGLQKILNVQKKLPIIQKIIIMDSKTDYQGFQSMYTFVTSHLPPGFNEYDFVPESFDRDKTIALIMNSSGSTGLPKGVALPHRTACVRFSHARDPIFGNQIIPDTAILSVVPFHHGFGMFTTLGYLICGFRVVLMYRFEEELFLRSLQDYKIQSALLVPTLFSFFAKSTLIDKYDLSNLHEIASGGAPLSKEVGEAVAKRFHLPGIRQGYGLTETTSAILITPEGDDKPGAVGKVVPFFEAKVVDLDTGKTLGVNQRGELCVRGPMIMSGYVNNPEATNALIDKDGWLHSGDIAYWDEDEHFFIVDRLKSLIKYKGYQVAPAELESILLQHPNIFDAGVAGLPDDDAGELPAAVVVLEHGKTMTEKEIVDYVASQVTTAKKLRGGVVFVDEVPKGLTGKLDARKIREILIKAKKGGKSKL

Q: For `CC(C)[Si](C#C[Si](C(C)C)(C(C)C)C(C)C)(O[C@H](C)c1cn(Cc2cccc(Cl)c2)nn1)C(C)C`, which z-score is on record?
A: -1.11 (inactive)

Q: Which z-score does the source give for `CC(C)(C)OC(=O)CC[C@]1(C(=O)N2CCCCC2)N=C(c2ccc(OCCCO)cc2)O[C@H]1c1ccccc1CN=[N+]=[N-]` here?
A: -3.56 (inactive)

Q: With `CCOC(=O)C[C@H]1[C@H](OC(=O)Cc2ccc3c(c2)OCO3)[C@@H](NC(=O)c2ccccc2)c2cc(OCCCO)ccc2N1C(=O)c1ccc2ccccc2n1` as the molecule, how does the z-score read?
A: -1.43 (inactive)

Q: With `CC(C)CCC[C@@H](C)[C@H]1CC[C@@]2(C)C3=C(CC[C@]12C)[C@@]1(C)CC[C@H](OC(=O)c2ccc(N)cc2)C(C)(C)C1CC3` (stereo partly drawn) as the molecule, how does the z-score read?
A: -1.43 (inactive)

Q: How did the z-score turn out when `C=CCC(OC(C)=O)[C@@H]1[C@@H](N(Cc2cccc3ccccc23)C(=O)c2ccc(C)cc2)c2cc(OCCCO)ccc2N1C(=O)c1ccc2ccccc2c1` (stereo partly drawn) was run?
A: -0.195 (inactive)

Q: How did the z-score turn out when `COC(=O)C(CC#Cc1ccc2c(c1)[C@]1(C(=O)N2)[C@H](c2ccccc2OCCO)N2[C@H](c3ccccc3)[C@H](c3ccccc3)OC(=O)[C@H]2[C@@H]1C(=O)Nc1nc2ccccc2s1)C(=O)OC` was run?
A: -1.21 (inactive)

Q: How did the z-score turn out when `C=CCOC(=O)[C@@H]1[C@H]2C(=O)O[C@H](c3ccccc3)[C@H](c3ccccc3)N2[C@H](c2ccc(OCCOC(=O)[C@@H]3C[C@@H]4C(=O)N5CCC[C@H]5C(=O)N4[C@@H]3c3cccc(OCCO)c3)cc2)[C@@]12C(=O)Nc1ccc(I)cc12` was run?
A: 1.13 (inactive)

Q: How did the z-score turn out when `COc1ccc(C(=O)Nc2ccc(CN3C(=O)[C@]4(O[C@H](CCn5cc([C@H](O)c6ccccc6)nn5)[C@@H]([Si](C)(C)c5ccc(OC)cc5)[C@@H]4C)c4ccccc43)cc2)cc1` was run?
A: -0.363 (inactive)

Q: With `CN(C)C(=O)[C@@]1(CCC(=O)OC(C)(C)C)N=C(c2ccc(OCCCO)cc2)O[C@H]1c1ccccc1N=[N+]=[N-]` as the molecule, how does the z-score read?
A: -7.12 (inactive)

Q: Which z-score does the source give for `COCCOC(=O)N1C(=O)[C@@]2(c3cc(C#CCCO)ccc31)[C@H](C(=O)NC[C@H](O)c1ccccc1)[C@H]1C(=O)O[C@H](c3ccccc3)[C@H](c3ccccc3)N1[C@@H]2c1ccccc1OCCO` here?
A: -1.02 (inactive)

Q: How did the z-score turn out when `COc1ccc([Si](C)(C)[C@H]2[C@H](CCO)O[C@@]3(C(=O)N(Cc4cccc(N5CCOC5=O)c4)c4ccccc43)[C@@H]2C)cc1` was run?
A: -0.0833 (inactive)

Q: With `CN(C)CCCC[C@@H]1NC(=O)[C@H]2C[C@@H](C(=O)NCCCCCCNC(=O)CS)[C@@H](c3ccc(O)cc3)N2C1=O` as the molecule, how does the z-score read?
A: 0.78 (inactive)

Q: Which z-score does the source give for `CC(C)=CCCC(C)=CC(O)C1C=CC2C(=O)N(c3ccccc3)C(=O)C2N1Nc1ccc([N+](=O)[O-])cc1` (stereo not drawn) here?
A: 0.453 (inactive)

Q: `COC(=O)[C@@]1(Cc2ccc(OC)cc2)[C@H]2c3cc(C(=O)N(C)C)n(Cc4cc(F)c(F)c(F)c4)c3C[C@H]2CN1C(=O)c1ccccc1` was tested. Which z-score did it give?
A: 1.07 (inactive)

Q: Which z-score does the source give for `COCCOC(=O)N1C(=O)[C@@]2(c3cc(C#CCC(C(=O)OC)C(=O)OC)ccc31)[C@H](C(=O)N1CCCCCCC1)[C@H]1C(=O)O[C@H](c3ccccc3)[C@H](c3ccccc3)N1[C@@H]2c1ccc(O)cc1` here?
A: 0.414 (inactive)

Q: `[N-]=[N+]=Nc1ccccc1[C@H]1OC(c2ccc(OCCCO)cc2)=N[C@@]1(Cc1ccccc1)C(=O)NCc1ccccc1` was tested. Which z-score did it give?
A: -6.55 (inactive)

Q: Which z-score does the source give for `COC(=O)C(CC#Cc1ccc2c(c1)[C@]1(C(=O)N2)[C@H](c2ccc(O)cc2)N2[C@H](c3ccccc3)[C@H](c3ccccc3)OC(=O)[C@H]2[C@@H]1C(N)=O)C(=O)OC` here?
A: -0.899 (inactive)

Q: With `C=CCNC(=O)[C@H]1[C@@H]2C(=O)O[C@@H](c3ccccc3)[C@@H](c3ccccc3)N2[C@@H](c2ccc(OCCO)cc2)[C@]12C(=O)N(C(=O)OCCOC)c1ccc(C#CC3=CCCCC3)cc12` as the molecule, how does the z-score read?
A: -1.77 (inactive)

Q: How did the z-score turn out when `COC(=O)[C@@]1(Cc2ccccc2)[C@H]2c3cc(C(=O)N(C)C)n(Cc4ccccn4)c3C[C@H]2CN1C(=O)c1ccccc1` was run?
A: 1.56 (inactive)

Q: For `O=C(Nc1cc(Br)ccc1C(=O)NCc1cccc(O)c1)c1ccccc1`, which z-score is on record?
A: -0.0565 (inactive)

Q: With `NCCCCCCNC(=O)[C@H]1C[C@H]2C(=O)N3CCC[C@H]3C(=O)N2[C@H]1c1ccc(O)cc1` as the molecule, how does the z-score read?
A: 0.24 (inactive)

Q: With `C#CCNS(=O)(=O)N(C)C` as the molecule, how does the z-score read?
A: 0.991 (inactive)

Q: How did the z-score turn out when `CCCC=C(CCC)[C@@H](NS(=O)(=O)CC)c1ccccc1` was run?
A: 2.1 (inactive)

Q: `CN(C)CCCCCCNC(=O)[C@@H]1C[C@@H]2C(=O)NCC(=O)N2[C@@H]1c1ccc(O)cc1` was tested. Which z-score did it give?
A: 0.335 (inactive)

Q: With `NC(=O)NCC#Cc1ccc2c(c1)[C@]1(C(=O)N2)[C@H](c2ccc(O)cc2)N2[C@H](c3ccccc3)[C@H](c3ccccc3)OC(=O)[C@H]2[C@@H]1C(N)=O` as the molecule, how does the z-score read?
A: -0.22 (inactive)

Q: `COCCCNC(=O)[C@@]1(C)c2ccccc2C(=O)N(c2ccc(C)cn2)[C@H]1c1ccc(CO)cc1` was tested. Which z-score did it give?
A: 0.522 (inactive)

Q: How did the z-score turn out when `COCCCNC(=O)[C@]1(Cc2ccccc2)N=C(c2ccc(OCCCO)cc2)O[C@@H]1c1ccccc1N=[N+]=[N-]` was run?
A: -4.67 (inactive)

Q: With `CCCC=C(CCC)[C@@H](NC(=O)Cc1ccccc1)c1ccc(C(=O)OC)cc1` as the molecule, how does the z-score read?
A: 1.54 (inactive)

Q: Which z-score does the source give for `COc1ccc([Si](C)(C)[C@@H]2[C@@H](CCO)O[C@]3(C(=O)N(Cc4ccccc4)c4ccc(N5CCCCC5=O)cc43)[C@H]2C)cc1` here?
A: 0.0481 (inactive)

Q: `COc1ccc(CCNC(=O)[C@@H]2c3ccccc3C(=O)N(Cc3ccccc3)[C@H]2c2ccc(CO)cc2)cc1` was tested. Which z-score did it give?
A: 0.582 (inactive)

Q: For `O=C(CS)NCCCCCNC(=O)[C@@H]1C[C@@H]2C(=O)N3CCC[C@H]3C(=O)N2[C@@H]1c1ccc(O)cc1`, which z-score is on record?
A: -1.59 (inactive)

Q: Which z-score does the source give for `COC(=O)[C@]1(Cc2ccccc2CN=[N+]=[N-])N=C(c2ccc(OCCCO)cc2)O[C@@H]1c1ccccc1` here?
A: -1.02 (inactive)

Q: Which z-score does the source give for `COc1ccc([Si](C)(C)[C@@H]2[C@@H](CC(=O)N(CCO)Cc3ccccc3)O[C@]3(C(=O)N(Cc4ccc(N5CCOC5=O)cc4)c4ccccc43)[C@H]2C)cc1` here?
A: -0.356 (inactive)

Q: For `[N-]=[N+]=NCc1ccccc1C[C@]1(C(=O)NCCN2CCOCC2)N=C(c2ccc(OCCCO)cc2)O[C@H]1c1ccccc1`, which z-score is on record?
A: 0.375 (inactive)

Q: With `COC(=O)[C@H]1N=C(c2ccc(OCCCO)cc2)O[C@H]1c1ccccc1CN=[N+]=[N-]` as the molecule, how does the z-score read?
A: -8.1 (active)
